Source: the supplement of paper PMC11732987, “Enantioselective OTUD7B fragment discovery through chemoproteomics screening and high-throughput optimisation” (Communications Chemistry, 2025)

What was measured:
Experiment in all cases: log2 ratio of Biotin-Ahx-Ub-VS probe labelling (fragment/DMSO); higher = less target engagement (more negative = stronger competition), active = hit call of the paper (q ≤ 0.05, log2 ratio ≤ -1)
Settings in all cases: compound concentration: 200 uM; treatment time: 3 h
[1] = target: USP34 (UniProt Q70CQ2)
Chain of USP34 (Q70CQ2 whole entry, the tested form may be a part): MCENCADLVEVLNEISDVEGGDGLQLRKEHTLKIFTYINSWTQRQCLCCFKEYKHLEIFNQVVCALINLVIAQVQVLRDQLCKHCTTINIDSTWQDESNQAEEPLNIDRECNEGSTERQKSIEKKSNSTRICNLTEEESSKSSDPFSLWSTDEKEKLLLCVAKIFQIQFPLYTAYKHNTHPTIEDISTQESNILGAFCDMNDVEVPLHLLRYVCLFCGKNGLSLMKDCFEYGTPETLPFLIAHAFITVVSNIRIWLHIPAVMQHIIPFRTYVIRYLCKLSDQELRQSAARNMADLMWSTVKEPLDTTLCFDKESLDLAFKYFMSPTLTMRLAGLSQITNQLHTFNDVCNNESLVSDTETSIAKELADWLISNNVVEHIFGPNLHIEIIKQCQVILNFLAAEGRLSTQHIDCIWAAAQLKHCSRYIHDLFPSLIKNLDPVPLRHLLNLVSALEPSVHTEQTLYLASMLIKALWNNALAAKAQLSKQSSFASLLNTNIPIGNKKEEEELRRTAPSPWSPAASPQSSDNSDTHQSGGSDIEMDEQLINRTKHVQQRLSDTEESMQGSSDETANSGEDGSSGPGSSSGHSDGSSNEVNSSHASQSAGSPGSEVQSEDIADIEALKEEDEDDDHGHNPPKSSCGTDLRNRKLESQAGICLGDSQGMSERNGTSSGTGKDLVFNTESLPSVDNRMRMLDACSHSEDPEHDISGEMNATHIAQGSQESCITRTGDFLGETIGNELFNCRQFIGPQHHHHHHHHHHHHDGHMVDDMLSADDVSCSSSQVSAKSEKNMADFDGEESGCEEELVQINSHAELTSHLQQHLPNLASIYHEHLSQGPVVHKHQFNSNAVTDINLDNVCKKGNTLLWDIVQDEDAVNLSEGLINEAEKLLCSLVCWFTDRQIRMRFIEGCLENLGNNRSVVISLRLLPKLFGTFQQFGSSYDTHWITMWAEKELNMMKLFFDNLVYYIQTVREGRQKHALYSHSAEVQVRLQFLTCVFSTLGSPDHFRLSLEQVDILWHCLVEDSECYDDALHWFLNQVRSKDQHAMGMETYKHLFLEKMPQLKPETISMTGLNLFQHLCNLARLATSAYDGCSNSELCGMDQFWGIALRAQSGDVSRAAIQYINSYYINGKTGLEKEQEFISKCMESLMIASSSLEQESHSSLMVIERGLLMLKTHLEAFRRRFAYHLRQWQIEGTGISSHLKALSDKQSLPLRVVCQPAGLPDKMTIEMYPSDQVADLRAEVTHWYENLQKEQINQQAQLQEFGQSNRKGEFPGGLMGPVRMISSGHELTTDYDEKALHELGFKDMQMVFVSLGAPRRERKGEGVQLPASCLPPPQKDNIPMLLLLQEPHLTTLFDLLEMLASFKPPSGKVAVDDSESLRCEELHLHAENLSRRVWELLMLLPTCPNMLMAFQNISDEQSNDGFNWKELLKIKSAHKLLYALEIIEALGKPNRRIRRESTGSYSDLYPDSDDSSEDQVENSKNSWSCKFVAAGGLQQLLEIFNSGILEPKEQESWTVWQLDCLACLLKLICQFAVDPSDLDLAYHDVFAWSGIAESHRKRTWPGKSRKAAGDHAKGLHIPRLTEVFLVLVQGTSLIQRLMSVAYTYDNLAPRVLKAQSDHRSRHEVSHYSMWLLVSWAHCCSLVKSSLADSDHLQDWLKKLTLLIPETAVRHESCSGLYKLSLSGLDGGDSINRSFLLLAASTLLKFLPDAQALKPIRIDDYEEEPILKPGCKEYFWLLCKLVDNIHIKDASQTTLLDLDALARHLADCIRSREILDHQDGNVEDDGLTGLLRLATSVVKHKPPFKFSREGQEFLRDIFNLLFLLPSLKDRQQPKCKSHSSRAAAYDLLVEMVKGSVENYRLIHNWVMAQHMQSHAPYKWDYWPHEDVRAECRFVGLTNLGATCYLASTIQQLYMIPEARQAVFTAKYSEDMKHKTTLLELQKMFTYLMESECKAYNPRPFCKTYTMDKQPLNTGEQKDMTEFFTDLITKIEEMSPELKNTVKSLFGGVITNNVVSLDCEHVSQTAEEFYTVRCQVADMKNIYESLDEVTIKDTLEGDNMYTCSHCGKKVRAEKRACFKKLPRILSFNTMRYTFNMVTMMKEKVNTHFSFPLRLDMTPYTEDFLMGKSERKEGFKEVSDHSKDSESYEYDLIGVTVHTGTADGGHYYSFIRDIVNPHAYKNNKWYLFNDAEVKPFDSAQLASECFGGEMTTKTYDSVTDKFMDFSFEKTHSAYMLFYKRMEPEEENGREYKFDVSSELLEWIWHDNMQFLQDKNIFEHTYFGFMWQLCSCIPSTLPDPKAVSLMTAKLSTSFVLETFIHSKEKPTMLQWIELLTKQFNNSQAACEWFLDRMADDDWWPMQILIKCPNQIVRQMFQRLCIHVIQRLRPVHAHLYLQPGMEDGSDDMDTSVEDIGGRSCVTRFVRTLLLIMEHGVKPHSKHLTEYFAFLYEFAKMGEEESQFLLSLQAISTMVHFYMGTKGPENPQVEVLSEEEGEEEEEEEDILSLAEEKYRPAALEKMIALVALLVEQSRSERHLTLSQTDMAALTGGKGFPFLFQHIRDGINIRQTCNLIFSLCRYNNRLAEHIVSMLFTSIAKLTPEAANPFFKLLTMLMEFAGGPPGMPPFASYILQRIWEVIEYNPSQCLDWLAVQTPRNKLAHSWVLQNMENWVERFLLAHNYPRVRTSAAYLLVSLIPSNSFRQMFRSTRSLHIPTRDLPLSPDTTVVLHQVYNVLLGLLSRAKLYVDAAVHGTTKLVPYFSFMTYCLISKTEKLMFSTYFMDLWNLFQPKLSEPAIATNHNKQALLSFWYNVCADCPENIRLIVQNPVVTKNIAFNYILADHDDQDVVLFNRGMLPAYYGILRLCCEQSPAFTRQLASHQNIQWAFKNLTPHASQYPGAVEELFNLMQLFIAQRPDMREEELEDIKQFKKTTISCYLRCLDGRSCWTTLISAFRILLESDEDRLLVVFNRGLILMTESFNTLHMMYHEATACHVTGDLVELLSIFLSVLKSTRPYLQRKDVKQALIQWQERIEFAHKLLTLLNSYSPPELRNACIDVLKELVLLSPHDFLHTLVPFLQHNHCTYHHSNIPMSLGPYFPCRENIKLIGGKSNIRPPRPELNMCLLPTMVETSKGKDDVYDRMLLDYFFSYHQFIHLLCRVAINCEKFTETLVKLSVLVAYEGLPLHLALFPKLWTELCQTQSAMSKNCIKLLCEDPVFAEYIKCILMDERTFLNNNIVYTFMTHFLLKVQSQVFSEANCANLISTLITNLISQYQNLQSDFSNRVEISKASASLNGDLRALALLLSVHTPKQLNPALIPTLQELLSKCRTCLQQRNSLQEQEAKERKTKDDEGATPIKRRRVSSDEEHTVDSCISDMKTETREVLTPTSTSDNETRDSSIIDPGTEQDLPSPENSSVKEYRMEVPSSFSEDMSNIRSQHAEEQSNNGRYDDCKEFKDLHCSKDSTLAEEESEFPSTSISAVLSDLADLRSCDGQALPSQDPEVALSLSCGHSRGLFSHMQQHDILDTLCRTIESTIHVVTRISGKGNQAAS
Summary of the method: (§1)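 Each value is an average log2 ratio of fragment to vehicle, tested by unpaired t-test. The underlying Spectronaut label-free quantities were global-median-normalised, and only proteins with ≥2 unique peptides were included. Triplicate HEK293T lysate samples (495 µg) were exposed to fragment at 200 µM or vehicle for 3 h, then to Biotin-Ahx-Ub-VS at 0.5 µM final for 1 h, before NeutrAvidin enrichment of labelled DUBs, LysC and trypsin digestion, and diaPASEF LC-MS/MS.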

[2] = target: T1, USP36 (UniProt Q9P275)
T1 sequence (whole entry): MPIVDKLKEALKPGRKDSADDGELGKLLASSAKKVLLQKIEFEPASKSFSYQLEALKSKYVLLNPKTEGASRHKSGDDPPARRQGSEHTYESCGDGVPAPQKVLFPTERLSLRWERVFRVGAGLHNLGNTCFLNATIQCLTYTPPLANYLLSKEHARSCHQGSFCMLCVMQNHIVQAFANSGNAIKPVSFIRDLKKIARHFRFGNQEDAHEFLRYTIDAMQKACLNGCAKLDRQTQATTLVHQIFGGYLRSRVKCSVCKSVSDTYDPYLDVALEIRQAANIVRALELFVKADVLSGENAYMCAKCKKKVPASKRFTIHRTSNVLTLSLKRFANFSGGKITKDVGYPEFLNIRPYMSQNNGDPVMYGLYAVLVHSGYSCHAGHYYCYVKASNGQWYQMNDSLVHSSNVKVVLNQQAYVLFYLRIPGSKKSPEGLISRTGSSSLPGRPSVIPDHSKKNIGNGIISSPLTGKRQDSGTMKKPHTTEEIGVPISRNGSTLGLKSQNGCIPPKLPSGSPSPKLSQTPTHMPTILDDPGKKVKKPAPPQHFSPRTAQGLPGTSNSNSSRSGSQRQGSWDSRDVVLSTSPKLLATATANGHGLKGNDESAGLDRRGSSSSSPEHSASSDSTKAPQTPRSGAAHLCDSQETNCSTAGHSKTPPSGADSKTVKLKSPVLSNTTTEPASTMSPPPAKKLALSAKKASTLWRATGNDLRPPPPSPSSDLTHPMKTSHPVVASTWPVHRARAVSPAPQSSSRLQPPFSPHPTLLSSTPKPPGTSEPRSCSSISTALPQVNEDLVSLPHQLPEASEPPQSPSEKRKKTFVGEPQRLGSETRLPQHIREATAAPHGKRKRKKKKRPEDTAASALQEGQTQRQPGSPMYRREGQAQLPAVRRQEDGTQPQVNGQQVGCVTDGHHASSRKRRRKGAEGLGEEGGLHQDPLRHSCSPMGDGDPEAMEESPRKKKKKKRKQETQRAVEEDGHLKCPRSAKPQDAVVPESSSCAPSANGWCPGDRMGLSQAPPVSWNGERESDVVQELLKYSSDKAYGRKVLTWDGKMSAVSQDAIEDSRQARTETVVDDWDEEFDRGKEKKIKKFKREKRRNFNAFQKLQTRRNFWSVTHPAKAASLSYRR
Summary of the method: as §1

[3] = target: T2, USP38 (UniProt Q8NB14)
T2 sequence (whole entry): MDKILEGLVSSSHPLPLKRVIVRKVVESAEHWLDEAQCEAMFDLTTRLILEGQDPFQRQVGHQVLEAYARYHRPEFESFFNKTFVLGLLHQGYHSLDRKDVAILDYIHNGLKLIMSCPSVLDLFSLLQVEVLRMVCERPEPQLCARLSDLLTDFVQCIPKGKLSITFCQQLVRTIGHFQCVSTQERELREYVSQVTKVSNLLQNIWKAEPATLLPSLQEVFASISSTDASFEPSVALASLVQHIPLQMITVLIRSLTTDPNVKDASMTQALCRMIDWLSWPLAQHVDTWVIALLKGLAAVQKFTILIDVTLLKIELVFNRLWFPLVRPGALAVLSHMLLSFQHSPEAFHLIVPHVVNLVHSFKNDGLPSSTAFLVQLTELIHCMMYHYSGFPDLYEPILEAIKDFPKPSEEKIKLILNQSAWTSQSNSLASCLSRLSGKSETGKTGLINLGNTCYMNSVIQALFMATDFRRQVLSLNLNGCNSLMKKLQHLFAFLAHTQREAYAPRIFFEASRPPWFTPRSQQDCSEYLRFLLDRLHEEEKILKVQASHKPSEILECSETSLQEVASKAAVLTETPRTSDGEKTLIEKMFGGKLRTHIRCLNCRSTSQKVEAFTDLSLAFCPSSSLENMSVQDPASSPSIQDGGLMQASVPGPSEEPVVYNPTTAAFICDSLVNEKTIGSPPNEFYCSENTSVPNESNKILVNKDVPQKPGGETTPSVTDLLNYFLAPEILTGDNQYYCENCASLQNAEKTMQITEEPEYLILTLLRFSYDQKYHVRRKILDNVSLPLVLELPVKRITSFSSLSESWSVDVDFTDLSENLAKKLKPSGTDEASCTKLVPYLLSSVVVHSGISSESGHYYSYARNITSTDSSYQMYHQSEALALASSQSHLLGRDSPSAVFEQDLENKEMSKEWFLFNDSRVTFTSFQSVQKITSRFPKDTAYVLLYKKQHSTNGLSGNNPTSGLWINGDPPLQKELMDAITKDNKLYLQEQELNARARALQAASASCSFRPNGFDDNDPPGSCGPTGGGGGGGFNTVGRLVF
Summary of the method: as §1

[4] = target: T3, USP39 (UniProt Q53GS9)
T3 sequence (whole entry): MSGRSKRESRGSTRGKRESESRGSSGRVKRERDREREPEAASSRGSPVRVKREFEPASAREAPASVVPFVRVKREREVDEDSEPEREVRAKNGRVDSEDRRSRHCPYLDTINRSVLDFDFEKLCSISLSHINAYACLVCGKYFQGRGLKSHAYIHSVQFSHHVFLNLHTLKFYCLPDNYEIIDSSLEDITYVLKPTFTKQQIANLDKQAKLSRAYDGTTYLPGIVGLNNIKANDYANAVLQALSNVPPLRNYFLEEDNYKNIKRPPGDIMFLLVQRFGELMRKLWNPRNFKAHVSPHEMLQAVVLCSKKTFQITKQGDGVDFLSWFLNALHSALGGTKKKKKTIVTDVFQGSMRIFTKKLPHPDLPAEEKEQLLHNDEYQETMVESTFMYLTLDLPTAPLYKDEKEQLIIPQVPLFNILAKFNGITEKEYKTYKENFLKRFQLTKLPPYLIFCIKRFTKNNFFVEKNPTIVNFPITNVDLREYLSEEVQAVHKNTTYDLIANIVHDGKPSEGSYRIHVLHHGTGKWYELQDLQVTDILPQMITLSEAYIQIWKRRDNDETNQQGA
Summary of the method: as §1

[5] = target: T4, USP4 (UniProt Q13107)
T4 sequence (whole entry): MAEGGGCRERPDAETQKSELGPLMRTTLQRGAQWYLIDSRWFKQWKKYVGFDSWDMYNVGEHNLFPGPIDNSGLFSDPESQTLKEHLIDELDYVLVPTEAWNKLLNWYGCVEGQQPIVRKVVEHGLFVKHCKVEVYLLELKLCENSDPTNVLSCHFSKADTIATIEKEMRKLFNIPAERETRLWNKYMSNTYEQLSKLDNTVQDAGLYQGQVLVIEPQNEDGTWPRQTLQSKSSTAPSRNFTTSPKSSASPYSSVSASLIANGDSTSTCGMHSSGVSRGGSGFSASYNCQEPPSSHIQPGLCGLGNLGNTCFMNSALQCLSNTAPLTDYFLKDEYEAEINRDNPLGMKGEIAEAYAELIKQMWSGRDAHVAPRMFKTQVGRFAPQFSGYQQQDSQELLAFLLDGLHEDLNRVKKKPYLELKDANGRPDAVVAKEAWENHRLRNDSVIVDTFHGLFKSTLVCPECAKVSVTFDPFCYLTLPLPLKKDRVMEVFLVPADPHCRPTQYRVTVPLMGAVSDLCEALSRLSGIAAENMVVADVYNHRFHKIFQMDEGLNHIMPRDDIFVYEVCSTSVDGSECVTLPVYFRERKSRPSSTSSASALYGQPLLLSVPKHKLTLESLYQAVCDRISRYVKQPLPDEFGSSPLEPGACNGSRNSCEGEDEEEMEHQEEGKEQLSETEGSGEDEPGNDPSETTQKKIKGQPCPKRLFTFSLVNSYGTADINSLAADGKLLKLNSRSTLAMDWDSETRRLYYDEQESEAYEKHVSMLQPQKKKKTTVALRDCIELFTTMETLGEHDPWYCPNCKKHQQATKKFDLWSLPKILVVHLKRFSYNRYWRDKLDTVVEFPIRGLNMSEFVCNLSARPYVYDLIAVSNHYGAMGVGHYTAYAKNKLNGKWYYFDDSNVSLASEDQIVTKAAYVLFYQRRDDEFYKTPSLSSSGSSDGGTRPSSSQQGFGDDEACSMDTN
Summary of the method: as §1

Measured: log2 ratio of Biotin-Ahx-Ub-VS probe labelling

Cn1cc(CN(Cc2ccc(Cl)cc2)C(=O)CCl)cn1
inactive: [1] -0.228 | [2] 0.253 | [3] -0.245 | [4] -0.193 | [5] -0.316
